Screening results as filed in PubChem BioAssay.
ALR H2O2 inh: human ALR oxidase inhibition via reduced H2O2; P55789; purified ALR, DTT oxidation, H2O2 HRP-luminol luminescence; inhibition, % (test concentration not listed); hit rate 3.8% among 290,000;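 active = mean replicate inhibition above about 79%, with every replicate also reaching it, limit read from the data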
LANA-H2A inh: blocks KSHV LANA binding to histone H2A/H2B; hit rate 0.6% among 320,000; cell-free LANA-H2A/H2B peptide, fluorescence polarization; inhibition, % (test concentration not listed); in the data active = inhibition mostly above about 10%, no sharp cut-off; inactive = mostly below about 6.7%
ABHD5-PLIN5 inh: blocks binding of human ABHD5 to perilipin-5. inhibition, % at 4 µM. Split G. princeps luciferase complementation, luminescence, 4 h. hit rate 0.78% among 360,000;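 active = inhibition above the mean inhibition across every tested compound plus 3 SD, cut at about 22% in these data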;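 also: 0% = DMSO only wells and the 100% control is not disclosed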
Rtt109 HAT inh: C. albicans Rtt109 histone acetyltransferase inhibition | purified Rtt109/Vps75, ThioGlo CoA-SH fluorescence, 4 h | hit rate 0.16% among 330,000 | inhibition, % at 34.9 µM | Q5AAJ8;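 active = inhibition of at least 50% in every replicate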
Target sequence (Q5AAJ8 whole entry, looked up): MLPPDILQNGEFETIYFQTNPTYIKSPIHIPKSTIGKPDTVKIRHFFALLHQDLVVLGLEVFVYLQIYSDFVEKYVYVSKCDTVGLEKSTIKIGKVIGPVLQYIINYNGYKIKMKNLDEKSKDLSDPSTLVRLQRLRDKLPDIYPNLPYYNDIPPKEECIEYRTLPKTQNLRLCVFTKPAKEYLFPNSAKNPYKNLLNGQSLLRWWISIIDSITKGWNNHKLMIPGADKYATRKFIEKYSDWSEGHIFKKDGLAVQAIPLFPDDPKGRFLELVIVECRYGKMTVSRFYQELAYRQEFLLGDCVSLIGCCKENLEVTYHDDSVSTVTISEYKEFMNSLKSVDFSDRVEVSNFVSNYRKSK
rCAG RNA binder: binds r(CAG) RNA repeats; r(CAG) RNA repeat, TO-PRO-1 dye displacement fluorescence; inhibition, % at 3 µM; hit rate 1.3% among 370,000;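 active = inhibition above the plate cutoff, the mean of all test compounds on that plate plus 3 SD, cut at about 35% in these data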;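 also: 0% = DMSO alone and 100% = 100 µM mitoxantrone as full dye displacement; higher means more dye released from RNA so lower well fluorescence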
PRMT1 FP inh: PRMT1 (human) inhibition, primary screen; Q99873; recombinant PRMT1, activity-based probe fluorescence polarization; inhibition, % at 2.79 µM; hit rate 1.3% among 370,000;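 active = inhibition above about 21% made by adding two undisclosed values, limit read from the data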
Target sequence (Q99873 whole entry, looked up): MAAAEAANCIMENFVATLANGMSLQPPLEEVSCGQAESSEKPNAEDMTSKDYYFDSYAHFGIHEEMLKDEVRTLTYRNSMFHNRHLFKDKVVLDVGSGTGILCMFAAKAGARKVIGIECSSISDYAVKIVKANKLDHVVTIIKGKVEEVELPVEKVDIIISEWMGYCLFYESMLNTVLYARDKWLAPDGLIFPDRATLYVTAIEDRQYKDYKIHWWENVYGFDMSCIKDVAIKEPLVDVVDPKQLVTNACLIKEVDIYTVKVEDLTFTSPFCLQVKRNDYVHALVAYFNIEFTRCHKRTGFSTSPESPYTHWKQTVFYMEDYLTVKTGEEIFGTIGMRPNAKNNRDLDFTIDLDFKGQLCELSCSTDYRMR
rCAG binder conf: r(CAG) RNA repeat binding, confirmation; inhibition, % at 3 µM; hit rate 70% among 4,300; TO-PRO-1 dye displacement fluorescence; shares compounds with rCAG RNA binder; AID 652065;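 active = inhibition above a per-plate cutoff, the mean inhibition of sample wells plus 3 SD, cut at about 35% in these data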;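 also: loss of TO-PRO-1 fluorescence as compound displaces dye from 1x1 AA loop RNA; 0% = DMSO only wells and 100% = 100 µM mitoxantrone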
dCAG dye counter: DNA CAG dye complex inhibition counter-screen. shares compounds with rCAG RNA binder. d(CAG) DNA oligo TO-PRO-1 dye displacement, fluorescence. inhibition, % at 3 µM. hit rate 94% among 4,300;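 active = inhibition above its plate's cutoff, the mean test-well inhibition plus 3 SD, cut at about 4.8% in these data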;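 also: 0% = DNA dye mix with DMSO and 100% = 100 µM mitoxantrone; hits displace the dye from DNA and so lower well fluorescence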
DNA CAG DR: counter-screen for rCAG binders: inhibitors of DNA CAG TO-PRO-1 complex; shares compounds with rCAG RNA binder; DNA CAG/GTC duplex TO-PRO-1 dye displacement fluorescence; IC50, µM; hit rate 20% among 250; in the data active = IC50 below about 10 µM
An asterisk follows results filed as active; i = inactive; ? = inconclusive; . = no result shown. In the library only some 5.9% were active in any assay of this set; here they are far more common.

SMILES | ALR H2O2 inh | LANA-H2A inh | ABHD5-PLIN5 inh | Rtt109 HAT inh | rCAG RNA binder | PRMT1 FP inh | rCAG binder conf | dCAG dye counter | others
O=S(=O)(NC1CCCCC1Sc1ncccn1)c1ccc(Cl)cc1 (stereo not drawn) | 0.0 | 2.3 | 2.5 | -4.7 | -1.2 | -2.6 | . | .
O=S(=O)(c1ccc2ccccc2c1)N1CCOCC1 | . | 1.8 | -4.6 | -5.2 | 4.3 | -4.7 | . | .
O=C(N/N=C/c1cn(Cc2cccc(F)c2)c2ccccc12)c1cc(O)cc(O)c1 | 2.8 | -1.9 | 18.4 | 0.2 | 50.0* | 11.0 | 52.2* | 28.6*
COc1cc(/C=N/Nc2nc(C)nc3c2cnn3-c2ccccc2)ccc1O | . | . | 0.1 | -7.8 | 40.9* | 10.9 | 27.2 | 9.7*
O=C(O)c1ccc(N/N=C/c2cn(Cc3ccccc3F)c3ccccc23)cc1 | 98.2* | -5.4 | -15.5 | -1.6 | 77.8* | 17.8 | 80.5* | 45.0*
COc1ccc(S(=O)(=O)CCC(=O)N2CCN(c3ccc([N+](=O)[O-])cc3)CC2)cc1 | 3.2 | 4.0 | 0.5 | -1.8 | -1.0 | -3.3 | . | .
C=CCOc1c(OC)cc(/C=N/Nc2cccc(C(=O)O)c2)c(Br)c1Br | . | 3.1 | -1.2 | 5.8 | 51.1* | 7.2 | 70.0* | 31.4* | DNA CAG DR=8.34*
COc1cc(C(=O)Nc2c(C(=O)O)[nH]c3ccc(C)cc23)cc(OC)c1OC | 95.7* | 4.3 | -9.2 | 13.3 | 53.8* | 14.2 | 26.8 | 5.3*
Oc1ccc(-c2cc(-c3ccc(O)cc3)nc(-c3ccccc3)n2)cc1 | 47.7 | -2.3 | 8.9 | 0.0 | 64.8* | -0.2 | 50.6* | 26.5* | DNA CAG DR=i
O=C(CCCN1C(=O)/C(=C\c2cccs2)SC1=S)Nc1ccc(O)cc1C(=O)O | 21.3 | -1.4 | -11.5 | 20.3 | 60.0* | 2.2 | 59.6* | 22.7*
CN(C)C(=O)N1CCN(C(=O)[C@H](CCc2ccccc2)NC(=O)[C@H]2O[C@@H](n3cnc4c(N)ncnc43)[C@H](O)[C@@H]2O)CC1 | . | . | . | . | -0.2 | -2.0 | . | .
CCc1nnc(NS(=O)(=O)c2ccc(N/C=C\C(=O)c3ccc(C)cc3)cc2)s1 | 0.0 | 0.1 | -0.5 | -4.4 | 54.6* | 2.6 | 71.9* | 38.5*
O=[N+]([O-])c1cccc(S(=O)(=O)Nc2nc3ccccc3nc2Nc2cccc(S(=O)(=O)N3CCCCC3)c2)c1 | . | . | 3.7 | 20.3 | 52.3* | -0.7 | 94.7* | 85.6*
Cc1ccccc1S(=O)(=O)NC(=O)C1(C)CCN1C(=O)CCc1ccc(Cl)cc1Cl (stereo not drawn) | . | . | -2.8 | . | 43.7* | -1.0 | 33.2 | 6.1*
O=C(O)c1ccc(N2C(=O)CC(SC(=NCc3ccc4c(c3)OCO4)Nc3ccc(F)cc3)C2=O)cc1 (stereo not drawn) | 6.5 | 1.0 | 0.5 | 11.1 | 77.4* | 0.1 | 72.8* | 33.4* | DNA CAG DR=>29.9
CC(=O)Nc1ccc(NC2=CC(=O)c3ccccc3C2=O)cc1 | -8.5 | -4.4 | -2.9 | 1.3 | 1.2 | -3.4 | . | .
Cc1c(C(=O)NNC(=S)Nc2cccc(Cl)c2)nnn1-c1ccccc1 | 90.6* | -4.0 | -12.2 | -7.7 | 45.4* | -5.1 | 44.1* | 13.9*
Cc1ccc(-n2nnnc2SCC(=O)NCC2(N3CCOCC3)CCCCC2)c(C)c1 | . | . | -4.8 | 5.7 | -3.1 | -2.5 | . | .
CCc1nnc(NS(=O)(=O)c2ccc(N=Cc3c(C)[nH]n(-c4ccc(C)c(C)c4)c3=O)cc2)s1 | 21.0 | -1.2 | -6.7 | -17.1 | 55.4* | 0.2 | 84.6* | 57.4*
CCc1ccc(C(=O)/C=C/c2ccc([N+](=O)[O-])o2)cc1 | 9.9 | -2.5 | 11.3 | 5.5 | 38.0* | 18.5 | 17.3 | 11.1*
O=C1OC(c2cccs2)=N/C1=C\c1ccc(-c2cccc(Cl)c2)o1 | 41.4 | 0.0 | -0.6 | ? | 48.6* | 3.6 | 40.2* | 12.1* | DNA CAG DR=>29.9
CC(C)C(=O)NC(NC(=S)Nc1ccc(S(N)(=O)=O)cc1)C(Cl)(Cl)Cl (stereo not drawn) | 22.4 | 0.6 | -1.2 | -3.8 | 45.7* | -1.1 | 4.0 | 2.4
O=C(NC1CCCCN(Cc2cccc(Cl)c2)C1=O)c1cccs1 (stereo not drawn) | . | . | . | . | 1.9 | -3.1 | . | .
CC(C)c1ccc(S(=O)(=O)Nc2ccc(N3CCOCC3)cc2)cc1 | 45.5 | -3.9 | 2.5 | -1.4 | 2.3 | -2.2 | . | .
CN(C)c1cccc2c(S(=O)(=O)NCC3CCN(C(=O)C(=O)c4cc5ccccc5o4)CC3)cccc12 | . | . | . | . | 9.4 | -4.2 | . | .
SMILES | ALR H2O2 inh | LANA-H2A inh | ABHD5-PLIN5 inh | Rtt109 HAT inh | rCAG RNA binder | PRMT1 FP inh | rCAG binder conf | dCAG dye counter | others
Cc1ccc([C@@H]2CC=C(C(=O)O)[C@H](c3ccc(F)cc3)N2S(=O)(=O)c2ccccc2C)cc1 | . | 4.2 | -6.2 | 6.8 | 69.7* | -0.5 | 60.2* | 23.0*
Cc1c(CCC(=O)O)c(=O)oc2cc3occ(-c4ccc(Br)cc4)c3cc12 | 5.6 | 4.2 | 5.7 | -2.3 | 36.9* | 3.7 | 62.5* | 23.7*
COc1ccc(C(C(=O)NCc2ccccc2)n2c(-c3ccccn3)nc3ccccc32)cc1 (stereo not drawn) | . | . | 5.5 | . | 4.2 | -2.7 | . | .
Cc1ccc(CNC(=O)C2CC(c3ccc([N+](=O)[O-])cc3)=NO2)cc1 (stereo not drawn) | -3.0 | 4.5 | -1.2 | -2.1 | 44.4* | -1.9 | 3.0 | -0.4
O=C(O)CC/C(=C\c1cccc(NC(=O)c2ccccc2Cl)c1)c1nc2ccccc2s1 | 5.0 | -10.7 | 5.0 | 1.1 | 61.1* | -2.5 | 73.0* | 26.6* | DNA CAG DR=i
CCc1cn(S(=O)(=O)c2ccccc2OC)nc1N | -2.7 | 2.9 | 8.7 | -4.4 | . | . | . | .
Cc1cccc(C)c1NC(=O)C(CCc1ccccc1)N1CCN(CCN(C)C)CC1 (stereo not drawn) | . | . | . | . | 3.0 | 0.6 | . | .
COc1ccc(OC)c(NC(=O)c2c(NC(=O)CCC(=O)O)sc3c2CCCCC3)c1 | 59.1 | -4.8 | -4.5 | 19.1 | 41.0* | 16.7 | 48.8* | 16.9*
CCCCCCCCCCCCN1[C@@H](CC(=O)O)c2cc(F)ccc2S1(=O)=O | 97.6* | -6.1 | 3.5 | 2.1 | 75.8* | 4.7 | 67.8* | 24.1*
O=C(O)c1c[nH]n2c(=S)ncnc12 | . | . | 5.0 | . | 0.0 | 2.2 | . | .
Cn1c(=O)[nH]c(Nc2ccc(F)cc2)c([N+](=O)[O-])c1=O | 5.2 | 2.6 | 2.2 | -3.2 | 2.5 | 0.6 | . | .
O=C1/C(=C\c2ccccc2)CCC/C1=C/c1ccccc1 | . | . | 5.4 | -14.5 | 3.4 | 0.3 | . | .
CNS(=O)(=O)c1cccc(C(=O)OC2CCOC2=O)c1 (stereo not drawn) | . | 11.6 | 6.5 | 3.3 | 2.8 | -1.6 | . | .
COc1cc(C2C3=C(Nc4nc(N)[nH]c(=O)c42)c2ccccc2C3=O)ccc1O (stereo not drawn) | ? | 2.5 | 3.2 | -3.8 | 60.5* | 8.0 | 27.9 | 20.1*
